PubChem BioAssay (NCATS)
Results filed as inconclusive are left out. Active and inactive are the calls of the source. Unless noted, calls follow the shape of the dose curve; as a rule, active = well fitted curve in the direction sought with a large enough effect; inconclusive = small, poorly fitted or top-dose-only effect, or another doubt; inactive = no such curve, though single readings can be large; an effect the other way counts as inactive or inconclusive.

Tests used:
[1] = qHTS to identify inhibitors of the type 1 interferon - major histocompatibility complex class I in skeletal muscle: primary screen against the NCATS Mechanism Interrogation Plate v5.0 (MIPE) Libary (AID 1347411); also: nearly all actives have a fitted effect of over 65% in size; also: potency is read from the fitted curve at half-maximal effect;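 as to activity change, negative = inhibition: plate controls were vehicle for no effect and reference inhibitor for full effect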
Procedure, shortened: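 Luminescence from CRISPR HiBit-tagged endogenous HLA-B in human myoblasts reported MHC class I level after 24 h of IFN-beta (4 ng/ml) plus compound. Compounds ran as 11-point 1:3 series, top 46 uM final.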

[2] = Primary qHTS for inhibitors of nuclear receptor binding SET domain protein 2 (NSD2) in an isogenic RCH-ACV NSD2 p.E1099K mutant (9B) (AID 1645876); also: nearly all actives have a fitted effect of over 70% in size; also: potency is read from the fitted curve at half-maximal effect; as to activity change, negative = viability loss: % is scaled to controls: 0 for no effect and ±100 for the full control effect
[3] = Primary qHTS for inhibitors of nuclear receptor binding SET domain protein 2 (NSD2) in an RCH-ACV wild type WT cells (2C) (AID 1645877); also: nearly all actives have a fitted effect of over 70% in size; also: potency is read from the fitted curve at half-maximal effect
[4] = target: Phospholipid hydroperoxide glutathione peroxidase GPX4 (Homo sapiens) (UniProt P36969); experiment: Primary qHTS Assay for Inhibitors of Recombinant Selenoprotein Glutathione Peroxidase 4 (GPX4) (AID 1845192); settings: outcome: dose series up to 50 µM unless noted; also: nearly all actives have a fitted effect of over 65% in size; as to activity change, negative = inhibition: series mostly up to about 50 µM; % is scaled to controls: 0 for no effect and ±100 for the full control effect
Sequence of Phospholipid hydroperoxide glutathione peroxidase GPX4 (Homo sapiens) (P36969 whole entry, looked up): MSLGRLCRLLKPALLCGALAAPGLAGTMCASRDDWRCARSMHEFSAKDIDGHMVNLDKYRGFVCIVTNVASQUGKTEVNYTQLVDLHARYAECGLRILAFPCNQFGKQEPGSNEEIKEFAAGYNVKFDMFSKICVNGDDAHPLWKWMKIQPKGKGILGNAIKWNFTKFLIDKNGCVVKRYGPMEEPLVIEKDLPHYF
Procedure, shortened: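 qHTS, GR-coupled: GPX4 200 nM + cpd 30 min RT → GSH 1 mM, NADPH 0.5 mM, GR 100 nM → CHP 0.5 mM start; fluor 340/450 at t0 and t15 min; no-enzyme wells as control.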

[5] = qHTS drug screen for cell cycle checkpoint inhibitors in PARPi-resistant BRCA-mutant ovarian cancer cell lines. (AID 1963452; calls by dose curve); settings: PEO1/OlaR viability, CellTiter-Glo luminescence, 96 h, stronger effect = lower value
Procedure, shortened: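 PEO1, PEO4 and PEO1/OlaR ovarian cancer cells, 600 per well, exposed 96 h at 37C to a dilution series. Viability read by CellTiter-Glo luminescence, normalized to DMSO and empty wells; activity summarized as Z-AUC.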

[6] = target: Glutathione peroxidase 1 (Homo sapiens) (UniProt P07203); experiment: Primary qHTS Assay for Inhibitors of Recombinant Selenoprotein Glutathione Peroxidase 1 (GPX1) (AID 1845191); also: nearly all actives have a fitted effect of over 65% in size; as to activity, negative = inhibition: % is scaled to controls: 0 for no effect and ±100 for the full control effect
Sequence of Glutathione peroxidase 1 (Homo sapiens) (P07203 whole entry, looked up): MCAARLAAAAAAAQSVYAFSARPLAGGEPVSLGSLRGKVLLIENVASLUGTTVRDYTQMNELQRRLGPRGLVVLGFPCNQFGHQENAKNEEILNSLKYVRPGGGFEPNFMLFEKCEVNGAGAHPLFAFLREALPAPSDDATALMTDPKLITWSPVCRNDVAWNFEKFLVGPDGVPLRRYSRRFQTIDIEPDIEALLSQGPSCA
Procedure, shortened: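 GPX1 10 nM, GR 100 nM, GSH 1 mM, NADPH 0.5 mM, CHP 0.5 mM (final). 30-min cpd preincubation, RT. Ex340/Em450 read t=0, t=15 min.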

[7] = measured here: PEO1 parental Z-AUC

SMILES	Potency [1]	Potency [2]	Potency [3]	Potency [4]	Z-AUC [5]	Z-AUC [5, 7]	Z-AUC ([5]; measured here: PEO4 Z-AUC)	Potency [6]	activity change, negative = inhibition [1]	activity change, negative = viability loss [2]	activity, negative = inhibition [6]	outcome [4]
CCOc1ccc(Cc2cc([C@@H]3O[C@H](CO)[C@@H](O)[C@H](O)[C@H]3O)ccc2Cl)cc1	inactive	inactive	inactive	inactive	1.26 (inactive)	1.31	1.52	–	–	–	–	–
CO[C@H]1/C=C/O[C@@]2(C)Oc3c(C)c(O)c4c(O)c(c5c(nc6cc(C)ccn65)c4c3C2=O)NC(=O)/C(C)=C\C=C\[C@H](C)[C@H](O)[C@@H](C)[C@@H](O)[C@@H](C)[C@H](OC(C)=O)[C@@H]1C	inactive	20.9 µM (active)	23.5 µM (active)	–	-0.712 (inactive)	-1.19	-1.09	inactive	–	–	–	–
CCC(C)CNCC(=O)N1CCc2sccc2C1c1cccc(C)n1 (stereo not given)	inactive	inactive	inactive	inactive	-0.668 (inactive)	-0.627	-0.749	–	–	–	–	–
CCOC(=O)N[C@@H]1CC[C@@H]2[C@@H](C1)C[C@H]1C(=O)O[C@H](C)[C@H]1[C@H]2/C=C/c1ccc(-c2cccc(F)c2)cn1	inactive	18.6 µM (active)	13.2 µM (active)	inactive	0.314 (inactive)	1.37	1.33	–	–	–	–	–
C[C@@H]1CC(=O)Nc2cccc(-c3ccc4c(c3)c(-c3cnn(C)c3)nn4C)c2N1	inactive	0.742 µM (active)	0.662 µM (active)	–	1.34 (inactive)	1.02	1.12	inactive	–	–	–	–
CC(=O)N[C@H]1[C@H](O[C@@H]2c3ccc(c(Cl)c3)Oc3cc4cc(c3O[C@@H]3O[C@H](CO)[C@@H](O)[C@H](O)[C@H]3NC(=O)CCCCCCCC(C)C)Oc3ccc(cc3Cl)C[C@H]3NC(=O)[C@H](N)c5ccc(O)c(c5)Oc5cc(O)cc(c5)[C@H](NC3=O)C(=O)N[C@H]4C(=O)N[C@H]3C(=O)N[C@@H]2C(=O)N[C@@H](C(=O)O)c2cc(O)cc(O[C@H]4O[C@H](CO)[C@@H](O)[C@H](O)[C@@H]4O)c2-c2cc3ccc2O)O[C@H](CO)[C@@H](O)[C@@H]1O	inactive	inactive	inactive	inactive	0.721 (inactive)	0.652	1.05	–	–	–	–	–
C[C@H](NC(=O)CCC(F)(F)F)C(=O)N[C@@H]1C(=O)N(CCO)c2ncccc2-c2ccccc21	inactive	inactive	inactive	inactive	-0.268 (inactive)	0.166	-0.664	–	–	–	–	–
CN1[C@@H]2CCC[C@H]1CC(NC(=O)c1nn(C)c3ccccc13)C2 (stereo not given in full)	inactive	inactive	inactive	–	–	–	–	–	–	–	–	–
Cc1c(-c2c(-c3ccc(F)o3)sc3ncnc(O[C@@H](Cc4ccccc4OCc4ccnn4CC(F)(F)F)C(=O)O)c23)ccc(OCCN2CCN(C)CC2)c1Cl	inactive	0.662 µM (active)	0.166 µM (active)	–	0.0867 (inactive)	0.964	1	inactive	–	–	–	–
Cc1cc(O)cc2c1[C@]1(C)CC[C@H]3C(C)(C)CCC[C@]3(C)[C@H]1C2	–	–	–	–	1.24 (inactive)	0.915	1	–	-19.8% [at 5.1 µM] (inactive)	-32.6% [at 4.96 µM] (inactive)	-4.81% [at 4.49 µM] (inactive)	inactive [at 4.52 µM]
Cc1ccc(-c2nc(N)nc3c2nnn3Cc2cccc(CO[C@H]3CCOC3)n2)o1	inactive	inactive	inactive	–	-1.33 (inactive)	-0.982	-1.11	inactive	–	–	–	–
CC(C)NCCCn1c(Sc2cc(Cl)cc(Cl)c2)nc2c(N)ncnc21	inactive	20.9 µM (active)	18.6 µM (active)	inactive	-1.23 (inactive)	-0.363	0.533	–	–	–	–	–
C[C@@]1(c2ncncc2F)NC(=O)c2cc(-c3cn[nH]c3)ccc21	20.8 µM (active)	14.8 µM (active)	14.8 µM (active)	inactive	-0.499 (inactive)	-0.528	-0.372	–	–	–	–	–
COc1ccc(CNC(=O)c2cc(-c3cncc(Cl)c3)cnc2-c2ccccn2)nc1OC	inactive	inactive	inactive	inactive	0.765 (inactive)	0.872	1.32	–	–	–	–	–
CS(=O)(=O)c1ccc(-c2cnc(NCc3ccco3)n3cnnc23)cc1	inactive	inactive	inactive	–	1.04 (inactive)	0.794	1.01	–	–	–	–	–
O=C(/C=C\n1cnc(-c2cc(C(F)(F)F)cc(C(F)(F)F)c2)n1)NNc1ccccn1	2.34 µM (active)	3.72 µM (active)	3.32 µM (active)	inactive	-0.821 (inactive)	-1.43	-1.79	–	–	–	–	–
COC(=O)/C=C/C(=O)OC	inactive	inactive	inactive	inactive	-0.0504 (inactive)	0.852	0.675	–	–	–	–	–
O=C(CCNC(=O)c1ccc(OC(F)(F)F)cc1)N[C@@H]1CCCc2ccccc21	inactive	inactive	inactive	inactive	1.15 (inactive)	0.0965	0.626	–	–	–	–	–
O=C1CC(c2c[nH]c3ccc(F)cc23)C(=O)N1 (stereo not given)	inactive	inactive	inactive	inactive	0.488 (inactive)	0.554	0.655	–	–	–	–	–
CC(C)Oc1ccc(-c2nc(-c3cccc4c3CC[C@@H]4NCCO)no2)cc1C#N	inactive	14.8 µM (active)	18.6 µM (active)	–	-0.0463 (inactive)	0.729	1.1	inactive	–	–	–	–
